Rows were chosen to be rich in hits. Some 3.5% of all compounds tested hit in one or more screens of this group.
mHTT-CaM PPI inh – disrupts binding of mutant huntingtin to calmodulin. P42858. AID 1671202. 190,000 tested, 3.6% active. inhibition, % at 15 µM. AlphaScreen His-mHTT/GST-CaM binding, luminescence;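 also: 0% = both proteins with DMSO and 100% = one protein alone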
Pf apPOL block – Pf-apPOL DNA polymerase inhibition; Recombinant Pf-apPOL, molecular beacon fluorescence, 1.5 h; 210,000 tested, 0.25% active; AID 1794808; inhibition, % at 10 µM
Numbers without * were called inactive; i = inactive; x = no result shown; ! = a repeat was not active. Rule as the data show it: active = inhibition above about 50%; inactive = the rest.

SMILES | mHTT-CaM PPI inh | Pf apPOL block
OCCN1CCN(CC(O)COCC2CC3CCC2C3)CC1 (stereo unspecified) | 0 | -6
NNc1nnc(-c2ccccc2)c2ccccc12 | 68* | 2
CC(C)Cc1ccc(CN2C(C(C)C)C(=O)N(Cc3cn(CCC4OCCO4)nn3)CCS2(=O)=O)cc1 (stereo unspecified) | 8 | -8
Cc1cc(N2CCN(C)CC2)nc2ccc(NC(=O)/C=C/c3cccs3)cc12 | 76* | 0
CCN1c2cc(C)ccc2-n2cccc2C12CCN(C(=O)Nc1cccc(OC)c1)CC2 | 56* | 4
Cc1ccccc1-n1nc2c(c1NC(=O)c1ccccc1C(F)(F)F)CSC2 | 31 | -11
CCCCN(CC)CC(=O)N1CCCc2c1c(=O)oc1ccc(O)cc21 | 0 | -2
Cc1nc2c(C(=O)NCc3ccccc3)c[nH]n2c(=O)c1Cl | 46 | 73*
O=C(NCCc1ccccc1)N1CCCC1c1ccc(Cl)cc1 (stereo unspecified) | 0 | -4
Cc1cccc(NC(=O)Cn2c(=O)n(-c3cc(C)cc(C)c3)c(=O)c3sccc32)c1 | -2 | -2
CCNC(=O)N1CCCC(c2cccc(C(=O)NCCC(C)C)c2)C1 (stereo unspecified) | 0 | -8
OC(CNCCc1ccccc1)Cn1c2ccc(Br)cc2c2cc(Br)ccc21 (stereo unspecified) | 100* | x
CCOc1ccc(CC(=O)NCC2(O)CCCC2)cc1 | -2 | -7
CCCc1cc(=O)n2[nH]c(C)c(-c3ccccc3)c2n1 | 5 | 1
O=C(CCNS(=O)(=O)c1ccc(Br)s1)Nc1ccc(C(F)(F)F)cc1 | -5 | -15
CCOc1cccc(C2Nc3ccccc3-c3nnc(SCC)nc3O2)c1 (stereo unspecified) | -2 | -3
CC1CCCCN1CC(O)COCC12CC3CC(CC(C3)C1)C2 (stereo unspecified) | 0 | -5
CCN1CCN(c2ncc3c(n2)CCN(Cc2cccc(C)c2)C3)CC1 | 79* | -2
COC(=O)c1ccccc1NC(=O)c1cn(CC(O)c2ccccc2OC)nn1 (stereo unspecified) | -9 | -4
CCOc1cc(O)c(-c2n[nH]c(C)c2-c2ccc(F)cc2)cc1CC | 47 | -4
c1csc(-c2nn[nH]n2)c1 | x | -2
CCOc1cc(C2C(C#N)=C(N)Oc3n[nH]c(-c4ccccn4)c32)ccc1O (stereo unspecified) | 52* | -2
CCCN(CCC)C(=O)C1CC(=O)OC12CCOC(C)(C)C2 (stereo unspecified) | -4 | -3
CCCCCCN1C[C@H](n2cc(C3CC3)nn2)[C@@H](O)C[C@@H]1c1ccc(C)cc1 | 77* | -2
COc1cc(CN2CCCCCCC2)cc([N+](=O)[O-])c1O | 5 | -6
SMILES | mHTT-CaM PPI inh | Pf apPOL block
Cc1cc(OCC(=O)N2CCCC(C)C2)nc(-c2ccc(Cl)cc2)n1 (stereo unspecified) | -16 | 3
Cc1ccc(CNC(=O)N2CCC(c3cc(N)on3)CC2)cc1 | 1 | -4
O=C(c1ccc(OCC2CCCN2C(=O)COc2ccc(F)cc2)cc1)N1CCCC1 (stereo unspecified) | -2 | 22
CC1(C)CC(=O)C2=C(C1)N=C1c3ccccc3C(=O)C1C2c1cccc(Br)c1 (stereo unspecified) | 61* | -3
COc1cc(-c2c(C#N)c(N)nc(SC)c2C#N)cc(OC)c1OC | -2 | 0
NC(C=Cc1cc(C(F)(F)F)cc(C(F)(F)F)c1)=NOC(=O)C=Cc1ccccc1 | x | 4
O=C(c1ccc(F)c(Cl)c1)N1CCC(n2c(-c3ccco3)nc3cccnc32)C1 (stereo unspecified) | 98* | -3
C[C@@H](c1ccccc1)N1C[C@@H](COCc2ccccc2)Oc2cc(N3CC[C@@H](N(C)C)C3)ccc2S1(=O)=O | 100* | -4
O=C(c1n[nH]c2ccccc12)N1CCc2nc3cc(-c4ccccc4Cl)[nH]n3c(=O)c2C1 | 89* | 21
COc1ccc(NC(=O)c2cc3cn(C4CC4)cc3s2)c(C)c1 | 52* | 10
O=C1OC(c2ccc(Cl)cc2)=C/C1=C\c1ccc(Br)o1 | 5 | 4
CC1=CC(=O)C(C(C)C)=C/C1=N\OC(=O)c1ccccc1C | i | 2
CCCC(=O)NC(c1ccccc1OC)c1ccc2cccnc2c1O (stereo unspecified) | 99* | 7
Cc1cc(C)c(-c2noc(C)n2)c(NC(=O)c2ccc(F)cc2)n1 | -6 | -3
O=C(Oc1cccc2cccnc12)c1c(F)cccc1F | x | 3
O=C(NC1C=CS(=O)(=O)C1)c1ccc([N+](=O)[O-])cc1 (stereo unspecified) | -7 | 1
CCOc1ccc(C(Nc2ccccn2)c2ccc3ccc(C)nc3c2O)cc1OC (stereo unspecified) | 49 | 1
COc1ccc(Br)cc1C=Nc1ccccc1Br | -4 | -7
Cc1noc(-c2cccn2Cc2ccc(F)cc2Cl)n1 | -46 | 6
Cc1ccc(C2=NNC(C(O)C(O)C(O)C(C)O)S2)cc1 (stereo unspecified) | -2 | x
COc1ccc(-c2cccc([C@H]3[C@@H]4C=CCC[C@@]4(C)C(=O)N3Cc3ccccc3)c2)cc1 | 70* | -8
Oc1cccc(Nc2nc(-c3ccc(Cl)cc3)cs2)c1 | 97* | -5
Cc1ccc(-c2csc(-c3cccn3CC(=O)NCCN3CCOCC3)n2)cc1 | 0 | -7
COc1ccc(/C=C2/N=C(c3cc([N+](=O)[O-])ccc3OC)OC2=O)cc1OC | -1 | -2
CCn1ncc(Br)c1C(=O)Nc1ccc(N(C)C)cc1 | 56* | -7
SMILES | mHTT-CaM PPI inh | Pf apPOL block
O=C1NC2=C(C(=O)c3ccccc32)C(c2ccccc2)N1 (stereo unspecified) | 28 | -64
Cc1nc2c(C(=O)NCc3ccccc3Cl)c[nH]n2c(=O)c1Cl | 13 | -13
O=C(CSc1nnc(NC(=O)c2ccccc2C(F)(F)F)s1)NC1CCCCC1 | -7 | -2
COc1ccc(CNC(=O)c2cnn3c2NC(c2ccc(OC)cc2)CC3C(F)(F)F)cc1 (stereo unspecified) | 19 | -1
O=C(NC1CC2CC1N(C(=O)COc1cccc(Cl)c1)C2)c1ccccc1 (stereo unspecified) | 6 | -1
O=c1[nH]c2c(s1)C(c1cccnc1)C1C3CCC(C3)C1S2 (stereo unspecified) | -2 | -4
COc1ccccc1NC(=O)N1CCN(C)c2ccccc21 | 61* | 0
CCOCCCNC(=O)CN1C(=O)/C(=C/c2ccccc2C)Sc2ccccc21 | 15 | 74*
CCN(CC)CCNC(=O)C1c2cc(OC)c(OC)cc2C(=O)N(C)C1c1cccnc1 (stereo unspecified) | 0 | -5
Cc1ccc(C2N=NNC2=S)c(C)c1 (stereo unspecified) | x | 4
Cc1ccnc(NC(c2cccc([N+](=O)[O-])c2)c2ccc3cccnc3c2O)c1 (stereo unspecified) | 100* | -1
Cc1oc(C2CCN(S(=O)(=O)c3ccc(C(F)(F)F)cc3)CC2)nc1C(=O)N(C)C | -1 | -1
Cc1ccc(OCCNC(C)C)c([N+](=O)[O-])c1 | 0 | -4

High-throughput results (PubChem BioAssay)
